Results on ten compounds are retold here after PubChem BioAssay (NCI).

The panel holds about 79,000 compounds, 15% with a hit somewhere; the sample as a whole holds those more often. Values without a mark were called inactive. Calls of active or inactive are those of the source. No stated cut-off is given here; in the data, active means growth inhibition above about 70%; inactive means the rest.

The nature of assay [1]: NCI Yeast Anticancer Drug Screen. Data for the rad50 strain (AID 155).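 Further: 0% = growth of vehicle-only cultures of the same strain.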 The conditions noted are these: S. cerevisiae rad50 strain growth inhibition, active compounds read high. In a few lines: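 Vehicle-treated cultures provide the reference for the growth inhibition reported for compound-exposed, repair-deficient yeast.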
The nature of assay [2]: NCI Yeast Anticancer Drug Screen. Data for the mec2-1 strain (AID 157). The conditions noted are these: S. cerevisiae mec2-1 strain, active compounds read high. In a few lines: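 Vehicle-treated cultures served as reference for growth inhibition of compound-exposed mec2-1 yeast.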
Assay [3] is described as follows: NCI Yeast Anticancer Drug Screen. Data for the sgs1 mgt1 strain (AID 161).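 Further: 0% = growth of cultures given vehicle only.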 The conditions noted are these: S. cerevisiae sgs1 mgt1 strain, active compounds read high. In a few lines: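 Test agents were incubated with a DNA-repair-mutant yeast strain. Growth was then read and compared against vehicle-treated controls.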
Assay [4] can be described thus: NCI Yeast Anticancer Drug Screen. Data for the cln2 rad14 strain (AID 165).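 Further: 0% = growth equal to vehicle treated cultures.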 The conditions noted are these: S. cerevisiae cln2 rad14 strain, active compounds read high. In a few lines:
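Each compound was tested on cln2 rad14 yeast. Inhibition of growth was calculated against vehicle-exposed controls.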

Assay [5] is described as follows: NCI Yeast Anticancer Drug Screen. Data for the bub3 strain (AID 167). The conditions noted are these: S. cerevisiae bub3 mutant strain, active compounds read high. In a few lines: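 Mutant yeast screening strain plus compound; vehicle-treated cultures serve as the 0% inhibition reference.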
Assay [6] is described as follows: NCI Yeast Anticancer Drug Screen. Data for the mlh1 rad18 strain (AID 175). The conditions noted are these: S. cerevisiae mlh1 rad18 strain growth inhibition, active compounds read high. In outline: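 Vehicle-treated cultures served as the reference for growth inhibition in a yeast strain carrying DNA damage repair alterations exposed to each compound.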
Setting [7] is: at 5.0 µM (retest, dose inferred, filed as 0.5).
The mark [8] stands for this setting: at 50.0 µM (retest, dose inferred, filed as 5.0).

As for `O=C(Cc1ccc2c(c1)OCO2)c1ccc(O)cc1O`, the growth inhibition in assay [1] (setting [7]) was 6%; in assay [1] (setting [8]), 84% (active); in assay [1] (at 50.0 µM) it was 97.4% (active); in assay [2] (setting [7]) it was 1%; in assay [2] (setting [8]), 93% (active); in assay [2] (at 50.0 µM), 98.4% (active). Moreover, the growth inhibition is 9% in assay [3] (setting [7]); 85% (active) in assay [3] (setting [8]); 96.7% (active) in assay [3] (at 50.0 µM); 6% in assay [4] (setting [7]); 84% (active) in assay [4] (setting [8]); 96.1% (active) in assay [4] (at 50.0 µM). Besides, the growth inhibition in assay [5] (setting [7]) is 10%; in assay [5] (setting [8]) it was 90% (active); in assay [5] (at 50.0 µM), 97.2% (active); in assay [6] (setting [7]), 5%; in assay [6] (setting [8]) it was 88% (active); in assay [6] (at 50.0 µM) it was 96.5% (active).
For the compound `CCCN1C(=O)c2ccccc2C1=O`, the growth inhibition in assay [1] (setting [7]) was 9%; in assay [1] (setting [8]), 2%; in assay [1] (at 50.0 µM), 20.4%; in assay [2] (setting [7]) it was 1%; in assay [2] (setting [8]), -3%; in assay [2] (at 50.0 µM), -6.65%. The growth inhibition in assay [3] (setting [7]) is -3%; in assay [3] (setting [8]), 4%; in assay [3] (at 50.0 µM), 14.1%; in assay [4] (setting [7]) it was 10%; in assay [4] (setting [8]) it was 2%; in assay [4] (at 50.0 µM), 36.6%. Also, the growth inhibition in assay [5] (setting [7]) is 10%; in assay [5] (setting [8]), 17%; in assay [5] (at 50.0 µM) it was -0.55%; in assay [6] (setting [7]), 4%; in assay [6] (setting [8]), 0%; in assay [6] (at 50.0 µM) it was 9.5%.
On to `CC(=O)Oc1c(Cl)cc(Cl)cc1C(c1cc(Cl)cc(Cl)c1OC(C)=O)C(Cl)(Cl)Cl`, for which the growth inhibition in assay [1] (setting [7]) is 6%; in assay [1] (setting [8]), 31%; in assay [1] (at 50.0 µM), 90.8% (active); in assay [2] (setting [7]), 2%; in assay [2] (setting [8]) it was 25%; in assay [2] (at 50.0 µM), 98.3% (active). In addition, the growth inhibition in assay [3] (setting [7]) was -1%; in assay [3] (setting [8]) it was -5%; in assay [3] (at 50.0 µM) it was 83.9% (active); in assay [4] (setting [7]), -10%; in assay [4] (setting [8]) it was 2%; in assay [4] (at 50.0 µM), 82.8% (active). Also, the growth inhibition was -3% in assay [5] (setting [7]); 20% in assay [5] (setting [8]); 98.3% (active) in assay [5] (at 50.0 µM); -2% in assay [6] (setting [7]); 23% in assay [6] (setting [8]); 95.5% (active) in assay [6] (at 50.0 µM).
Consider `C/C(=N/Nc1ccc([N+](=O)[O-])cc1[N+](=O)[O-])C1=CCC(C(C)(C)C)CC1` (stereo not given), for which the growth inhibition in assay [1] (setting [7]) is 7%; in assay [1] (setting [8]), 2%; in assay [1] (at 50.0 µM), -6.7%; in assay [2] (setting [7]), -4%; in assay [2] (setting [8]), -11%; in assay [2] (at 50.0 µM) it was -32.5%. Besides, the growth inhibition in assay [3] (setting [7]) is -5%; in assay [3] (setting [8]) it was 27%; in assay [3] (at 50.0 µM), -7.05%; in assay [4] (setting [7]), 4%; in assay [4] (setting [8]), -1%; in assay [4] (at 50.0 µM), 38.8%. Further, the growth inhibition is -3% in assay [5] (setting [7]); -1% in assay [5] (setting [8]); -11.6% in assay [5] (at 50.0 µM); -7% in assay [6] (setting [7]); -6% in assay [6] (setting [8]); 11.8% in assay [6] (at 50.0 µM).
On to `CC(C)CC(CC(C)C)OP(=O)(O)OC(CC(C)C)CC(C)C`, for which the growth inhibition in assay [1] (setting [7]) is 7%; in assay [1] (setting [8]), 76% (active); in assay [1] (at 50.0 µM) it was 80.1% (active); in assay [2] (setting [7]) it was 11%; in assay [2] (setting [8]), 72% (active); in assay [2] (at 50.0 µM), 82.5% (active). In addition, the growth inhibition in assay [3] (setting [7]) is 9%; in assay [3] (setting [8]) it was 71% (active); in assay [3] (at 50.0 µM), 77.2% (active); in assay [4] (setting [7]), 13%; in assay [4] (setting [8]), 78% (active); in assay [4] (at 50.0 µM) it was 85% (active). Moreover, the growth inhibition in assay [5] (setting [7]) was 9%; in assay [5] (setting [8]) it was 78% (active); in assay [5] (at 50.0 µM) it was 70.5% (active); in assay [6] (setting [7]), 9%; in assay [6] (setting [8]) it was 82% (active); in assay [6] (at 50.0 µM), 79.3% (active).
Take `Cc1ccc2c(c1)CC1(C2)Cc2ccc(C)cc2C1=O` (stereo not given): the growth inhibition was 6% in assay [1] (setting [7]); 73% (active) in assay [1] (setting [8]); 25.4% in assay [1] (at 50.0 µM); -20% in assay [2] (setting [7]); 85% (active) in assay [2] (setting [8]); 17.6% in assay [2] (at 50.0 µM). Also, the growth inhibition in assay [3] (setting [7]) is -28%; in assay [3] (setting [8]), 75% (active); in assay [3] (at 50.0 µM) it was 54.3%; in assay [4] (setting [7]), 29%; in assay [4] (setting [8]), 39%; in assay [4] (at 50.0 µM), 21.4%. For the same compound, the growth inhibition was -5% in assay [5] (setting [7]); 88% (active) in assay [5] (setting [8]); 64.8% in assay [5] (at 50.0 µM); 5% in assay [6] (setting [7]); 65% in assay [6] (setting [8]); 44.1% in assay [6] (at 50.0 µM).
Take `COc1cccnc1/C=N/NC(N)=S`: the growth inhibition in assay [1] (setting [7]) was -4%; in assay [1] (setting [8]) it was 58%; in assay [1] (at 50.0 µM), 69.5%; in assay [2] (setting [7]), -4%; in assay [2] (setting [8]) it was 59%; in assay [2] (at 50.0 µM), 69.9%. Further, the growth inhibition was -4% in assay [3] (setting [7]); 63% in assay [3] (setting [8]); 73.9% (active) in assay [3] (at 50.0 µM); -6% in assay [4] (setting [7]); 19% in assay [4] (setting [8]); 48.5% in assay [4] (at 50.0 µM). Further, the growth inhibition in assay [5] (setting [7]) was 0%; in assay [5] (setting [8]), 60%; in assay [5] (at 50.0 µM), 75.5% (active); in assay [6] (setting [7]) it was -5%; in assay [6] (setting [8]) it was 70% (active); in assay [6] (at 50.0 µM), 71.9% (active).
With `O=C(Nc1ccc(F)c([N+](=O)[O-])c1)NC(Cc1ccccc1)c1ccccc1` (stereo not given), the growth inhibition is -11% in assay [1] (setting [7]); 86% (active) in assay [1] (setting [8]); 91.6% (active) in assay [1] (at 50.0 µM); -2% in assay [2] (setting [7]); 93% (active) in assay [2] (setting [8]); 94.2% (active) in assay [2] (at 50.0 µM). Also, the growth inhibition in assay [3] (setting [7]) was 12%; in assay [3] (setting [8]), 92% (active); in assay [3] (at 50.0 µM), 94.2% (active); in assay [4] (setting [7]), 2%; in assay [4] (setting [8]), 92% (active); in assay [4] (at 50.0 µM), 88.9% (active). The growth inhibition in assay [5] (setting [7]) was -4%; in assay [5] (setting [8]) it was 92% (active); in assay [5] (at 50.0 µM), 81.8% (active); in assay [6] (setting [7]), 26%; in assay [6] (setting [8]), 91% (active); in assay [6] (at 50.0 µM), 93.1% (active).
As to `COc1cc2c(ccc3cc4cccc[n+]4cc32)c(Br)c1OC`, the growth inhibition is 0% in assay [1] (setting [7]); 44% in assay [1] (setting [8]); 76.8% (active) in assay [1] (at 50.0 µM); -6% in assay [2] (setting [7]); 73% (active) in assay [2] (setting [8]); 42.5% in assay [2] (at 50.0 µM). The growth inhibition was -7% in assay [3] (setting [7]); 39% in assay [3] (setting [8]); 73.2% (active) in assay [3] (at 50.0 µM); -8% in assay [4] (setting [7]); 13% in assay [4] (setting [8]); 20.4% in assay [4] (at 50.0 µM). In addition, the growth inhibition in assay [5] (setting [7]) was -5%; in assay [5] (setting [8]) it was 46%; in assay [5] (at 50.0 µM), 10.4%; in assay [6] (setting [7]) it was 4%; in assay [6] (setting [8]) it was 75% (active); in assay [6] (at 50.0 µM), 67.8%.
For `N#CC1Oc2ccccc2N1C(=O)c1ccccc1` (stereo not given), the growth inhibition in assay [1] (setting [7]) was 2%; in assay [1] (setting [8]), 12%; in assay [1] (at 50.0 µM), 33%; in assay [2] (setting [7]), 0%; in assay [2] (setting [8]), 7%; in assay [2] (at 50.0 µM) it was 54.1%. Besides, the growth inhibition in assay [3] (setting [7]) is -3%; in assay [3] (setting [8]), -4%; in assay [3] (at 50.0 µM), 36%; in assay [4] (setting [7]), -6%; in assay [4] (setting [8]) it was 0%; in assay [4] (at 50.0 µM) it was -0.55%. Moreover, the growth inhibition in assay [5] (setting [7]) was -8%; in assay [5] (setting [8]), 48%; in assay [5] (at 50.0 µM), 77.3% (active); in assay [6] (setting [7]) it was 2%; in assay [6] (setting [8]), 4%; in assay [6] (at 50.0 µM), 64.3%.
